The values that follow come from the supplement of paper PMC10981050.

Holding throughout (assay): cell viability relative to vehicle control; higher = less cytotoxic
Holding throughout (details): 10 µM

For one assay, the system named is K562. In a few lines:
(§1)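 CRISPR-edited mutant clones and isogenic wild-type clones from four leukaemia lines were screened against Selleck bioactive, kinase and epigenetic probe libraries, with identity-inconsistent compounds excluded. Each compound was acoustically dispensed at a single 10 µM dose into 384-well plates holding 2000 cells in 50 µL medium per well. After 48 h the supernatant was removed and CellTiter-Glo luminescence was read. Viability was expressed as percent of the on-plate vehicle control and analysed in Genedata Screener.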

The subject of a further assay is MARIMO. In short, it runs like this: as §1
A further assay has as its system MOLM14. In a few lines: as §1
For another assay, the system named is OCI-AML2. In short, it runs like this:
as §1

The structures appear in SMILES notation. Several values for one entry are separate records, joined by “and”; a condition that tells them apart may be missing. Identical values can stand only once. Counter-ions that a name gives are not always drawn.

In the case of `CC(=O)Nc1ccc(C(=O)Nc2ccccc2N)cc1` [CI994 (Tacedinaline)], the cell viability with K562 (SRSF2 genotype: SRSF2 P95H/wt) was 59.2% and 64.7%; in the assay on K562 (SRSF2 genotype: SRSF2 wt/wt) it was 66%; with MARIMO (SRSF2 genotype: SRSF2 P95H/wt), 37.9%; with MARIMO (SRSF2 genotype: SRSF2 wt/wt), 41.3%; in the assay with MOLM14 (SRSF2 genotype: SRSF2 P95H/wt), 31.6%; with MOLM14 (SRSF2 genotype: SRSF2 wt/wt) it was 25.8%. Further, the values for the cell viability in the assay on OCI-AML2 (SRSF2 genotype: P95H/wt) and with OCI-AML2 (SRSF2 genotype: wt/wt) were 24.3% and 30%, respectively.
As to `Cc1ccc(C(C)C)cc2c(C)ccc1-2` [Guaiazulene], the cell viability with K562 (SRSF2 genotype: SRSF2 P95H/wt) is 97.5% and 99%; with K562 (SRSF2 genotype: SRSF2 wt/wt), 110%; with MARIMO (SRSF2 genotype: SRSF2 P95H/wt), 102%; in the assay with MARIMO (SRSF2 genotype: SRSF2 wt/wt), 101%; in the assay with MOLM14 (SRSF2 genotype: SRSF2 P95H/wt), 93.5%; with MOLM14 (SRSF2 genotype: SRSF2 wt/wt) it was 105%. For the same compound, the cell viability is 107% in the assay with OCI-AML2 (SRSF2 genotype: P95H/wt) and 93.4% in the assay with OCI-AML2 (SRSF2 genotype: wt/wt).
With `CC#Cc1cncc(-c2ccc3c(c2)C2(N=C(C)C(N)=N2)C2(CCC(OC)CC2)C3)c1` (stereo not given), the cell viability is 108% and 98.5% in the assay with K562 (SRSF2 genotype: SRSF2 P95H/wt); 107% in the assay on K562 (SRSF2 genotype: SRSF2 wt/wt); 100% in the assay with MARIMO (SRSF2 genotype: SRSF2 P95H/wt); 103% in the assay with MARIMO (SRSF2 genotype: SRSF2 wt/wt); 98% in the assay on MOLM14 (SRSF2 genotype: SRSF2 P95H/wt); 98.9% in the assay on MOLM14 (SRSF2 genotype: SRSF2 wt/wt). In addition, the cell viability in the assay on OCI-AML2 (SRSF2 genotype: P95H/wt) came out at 88.8%; in the assay with OCI-AML2 (SRSF2 genotype: wt/wt), 93.1%.
Regarding `CCCOc1ccc(CCc2nc3cc(-c4c(C)noc4C)ccc3n2CCN2CCOCC2)cc1`, the cell viability is 81.1% and 91% with K562 (SRSF2 genotype: SRSF2 P95H/wt); 84.9% in the assay on K562 (SRSF2 genotype: SRSF2 wt/wt); 80.3% in the assay with MARIMO (SRSF2 genotype: SRSF2 P95H/wt); 76.7% in the assay on MARIMO (SRSF2 genotype: SRSF2 wt/wt); 60.3% in the assay with MOLM14 (SRSF2 genotype: SRSF2 P95H/wt); 65% in the assay with MOLM14 (SRSF2 genotype: SRSF2 wt/wt). Also, the values for the cell viability in the assay with OCI-AML2 (SRSF2 genotype: P95H/wt) and in the assay on OCI-AML2 (SRSF2 genotype: wt/wt) were 59.1% and 73.5%, respectively.
Regarding `CC(C)c1cccc(O)c(=O)c1`, the cell viability in the assay on K562 (SRSF2 genotype: SRSF2 P95H/wt) is 87.6% and 88.1%; in the assay with K562 (SRSF2 genotype: SRSF2 wt/wt), 83.2%; with MARIMO (SRSF2 genotype: SRSF2 P95H/wt), 79.5%; in the assay on MARIMO (SRSF2 genotype: SRSF2 wt/wt) it was 70.3%; in the assay on MOLM14 (SRSF2 genotype: SRSF2 P95H/wt), 93.5%; in the assay on MOLM14 (SRSF2 genotype: SRSF2 wt/wt), 96.4%. Moreover, the cell viability in the assay on OCI-AML2 (SRSF2 genotype: P95H/wt) stood at 59.6%; in the assay on OCI-AML2 (SRSF2 genotype: wt/wt), 59.8%.
Turning to `CCN(CC)CCN(Cc1ccc(-c2ccc(C(F)(F)F)cc2)cc1)C(=O)Cn1c(SCc2ccc(F)cc2)nc(=O)c2c1CCC2`, the cell viability is 0.31% and 0.26% in the assay on K562 (SRSF2 genotype: SRSF2 P95H/wt); 0.26% with K562 (SRSF2 genotype: SRSF2 wt/wt); 0.34% in the assay with MARIMO (SRSF2 genotype: SRSF2 P95H/wt); 0.46% with MARIMO (SRSF2 genotype: SRSF2 wt/wt); 0.23% in the assay on MOLM14 (SRSF2 genotype: SRSF2 P95H/wt); 0.24% in the assay with MOLM14 (SRSF2 genotype: SRSF2 wt/wt). The cell viability in the assay with OCI-AML2 (SRSF2 genotype: P95H/wt) was found to be 0.22%; in the assay on OCI-AML2 (SRSF2 genotype: wt/wt) it was 0.29%.
With `N=c1ccn2c(n1)O[C@H]1[C@H](O)[C@@H](CO)O[C@H]12` [Cyclocytidine HCl], the cell viability in the assay on K562 (SRSF2 genotype: SRSF2 P95H/wt) was 92.8% and 103%; with K562 (SRSF2 genotype: SRSF2 wt/wt), 101%; in the assay with MARIMO (SRSF2 genotype: SRSF2 P95H/wt), 27.8%; with MARIMO (SRSF2 genotype: SRSF2 wt/wt) it was 29%; in the assay on MOLM14 (SRSF2 genotype: SRSF2 P95H/wt), 11.3%; in the assay with MOLM14 (SRSF2 genotype: SRSF2 wt/wt), 2.48%. For the same compound, the cell viability in the assay on OCI-AML2 (SRSF2 genotype: P95H/wt) worked out at 9.61%; with OCI-AML2 (SRSF2 genotype: wt/wt), 9.31%.
For `O=C(O)CSc1nnc(Br)n1-c1ccc(C2CC2)c2ccccc12` [Lesinurad], the cell viability in the assay with K562 (SRSF2 genotype: SRSF2 P95H/wt) is 98.3% and 93.5%; in the assay on K562 (SRSF2 genotype: SRSF2 wt/wt), 97.5%; in the assay with MARIMO (SRSF2 genotype: SRSF2 P95H/wt), 95.1%; in the assay with MARIMO (SRSF2 genotype: SRSF2 wt/wt), 108%; in the assay with MOLM14 (SRSF2 genotype: SRSF2 P95H/wt), 98.7%; in the assay with MOLM14 (SRSF2 genotype: SRSF2 wt/wt), 101%. Moreover, the figures for the cell viability in the assay with OCI-AML2 (SRSF2 genotype: P95H/wt) and in the assay with OCI-AML2 (SRSF2 genotype: wt/wt) were 96.9% and 100%, respectively.
Consider `C[C@@H](O)[C@H]1C(=O)N2C(C(=O)O)=C(S[C@@H]3CN[C@H](CNS(N)(=O)=O)C3)[C@H](C)[C@H]12` [Doripenem Hydrate], for which the cell viability in the assay on K562 (SRSF2 genotype: SRSF2 P95H/wt) is 95.8% and 101%; in the assay on K562 (SRSF2 genotype: SRSF2 wt/wt), 94.1%; in the assay on MARIMO (SRSF2 genotype: SRSF2 P95H/wt), 94.6%; with MARIMO (SRSF2 genotype: SRSF2 wt/wt), 101%; in the assay on MOLM14 (SRSF2 genotype: SRSF2 P95H/wt) it was 103%; with MOLM14 (SRSF2 genotype: SRSF2 wt/wt), 97.5%. For the same compound, the results for the cell viability in the assay with OCI-AML2 (SRSF2 genotype: P95H/wt) and with OCI-AML2 (SRSF2 genotype: wt/wt) were 96.4% and 99%, respectively.
Turning to `COC[C@H](NC(=O)c1cnc(C)s1)C(=O)N[C@@H](COC)C(=O)N[C@@H](Cc1ccccc1)C(=O)[C@@]1(C)CO1` [Oprozomib (ONX 0912)], the cell viability is 0.73% and 1.14% in the assay with K562 (SRSF2 genotype: SRSF2 P95H/wt); 1.05% with K562 (SRSF2 genotype: SRSF2 wt/wt); 0.37% with MARIMO (SRSF2 genotype: SRSF2 P95H/wt); 0.74% in the assay with MARIMO (SRSF2 genotype: SRSF2 wt/wt); 0.16% in the assay on MOLM14 (SRSF2 genotype: SRSF2 P95H/wt); 0.2% in the assay with MOLM14 (SRSF2 genotype: SRSF2 wt/wt). For the same compound, the cell viability in the assay on OCI-AML2 (SRSF2 genotype: P95H/wt) turned out to be 0.2%; in the assay on OCI-AML2 (SRSF2 genotype: wt/wt) it was 0.17%.

The term cell viability denotes a read-out of living cells in per cent, often relative to untreated cells.
